According to PubChem BioAssay (Tox21):
Where “and” joins values, the source holds several entries; their conditions need not be identical. Equal values may be shown once. Records with an inconclusive call do not appear. Where a call stands in place of a potency, no number is given. Calls of active or inactive are those of the source. Calls come from the whole dose curve; as a rule, active = well fitted inhibition curve with a large enough effect in the signal ratio in the repeat runs (not every such curve was filed as active); inconclusive = weak or mixed curves, or effect the other way; inactive = no such curve, though single readings can be large or run the other way; the % refers to the signal ratio.
Potency is the fitted concentration of half-maximal effect.

These molecules were tested against Androgen receptor (Homo sapiens) (UniProt P10275) (assay: qHTS assay to identify small molecule antagonists of the androgen receptor (AR) signaling pathway (AID 743035)). Settings: HEK293 AR-UAS-bla, R1881-stimulated, beta-lactamase FRET, 16 h; series mostly up to 58.5 µM.
Androgen receptor (Homo sapiens), sequence (P10275 whole entry, looked up): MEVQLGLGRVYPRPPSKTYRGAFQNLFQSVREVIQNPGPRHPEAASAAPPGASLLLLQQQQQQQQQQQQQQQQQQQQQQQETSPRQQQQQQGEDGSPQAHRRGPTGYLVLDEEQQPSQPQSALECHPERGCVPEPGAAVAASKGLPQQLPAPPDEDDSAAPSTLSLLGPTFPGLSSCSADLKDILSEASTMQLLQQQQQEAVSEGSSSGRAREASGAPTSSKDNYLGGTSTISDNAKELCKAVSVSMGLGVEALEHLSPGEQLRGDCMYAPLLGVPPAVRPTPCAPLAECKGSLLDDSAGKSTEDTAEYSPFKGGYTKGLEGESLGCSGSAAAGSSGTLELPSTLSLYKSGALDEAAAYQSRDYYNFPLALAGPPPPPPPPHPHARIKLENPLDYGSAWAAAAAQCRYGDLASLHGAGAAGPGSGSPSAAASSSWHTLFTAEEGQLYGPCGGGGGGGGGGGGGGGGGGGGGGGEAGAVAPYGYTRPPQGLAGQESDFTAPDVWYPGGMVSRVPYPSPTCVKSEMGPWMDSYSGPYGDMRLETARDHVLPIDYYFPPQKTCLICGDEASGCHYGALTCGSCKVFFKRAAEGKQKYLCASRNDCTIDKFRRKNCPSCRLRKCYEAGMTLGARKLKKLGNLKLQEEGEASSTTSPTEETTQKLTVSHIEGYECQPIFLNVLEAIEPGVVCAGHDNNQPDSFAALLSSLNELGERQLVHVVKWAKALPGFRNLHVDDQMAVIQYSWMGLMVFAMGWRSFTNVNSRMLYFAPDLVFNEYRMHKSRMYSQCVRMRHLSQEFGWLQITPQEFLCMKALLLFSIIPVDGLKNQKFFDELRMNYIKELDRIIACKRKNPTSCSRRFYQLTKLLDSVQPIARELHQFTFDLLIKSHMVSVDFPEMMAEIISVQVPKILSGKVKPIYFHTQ
Text: National Center for Advancing Translational Sciences [NCATS]
NIH Chemical Genomics Center [NCGC]
U.S. Environmental Protection Agency [EPA]
National Institutes of Environmental Health Sciences [NIEHS]
National Toxicology Program [NTP]
U.S. Food and Drug Administration [FDA]
Androgen receptor (AR), a nuclear hormone receptor, plays a critical role in AR-dependent prostate cancer and other androgen related diseases. Endocrine disrupting chemicals (EDCs) and their interactions with steroid hormone receptors like AR may cause disruption of normal endocrine function as well as interfere with metabolic homeostasis, reproduction, developmental and behavioral functions. To identify the compounds that inhibit AR signaling, GeneBLAzer AR-UAS-bla-GripTite cell line (Invitrogen, Carlsbad, CA, USA) containing a beta-lactamase reporter gene under control of an Upstream Activator Sequence (UAS) stably integrated into HEK293 cells was used to screen the Tox21 10K compound library.
Tox21 Assay Protocol Summary:
AR-bla cells were dispensed at 2,000 cells/5 uL of assay medium per well into black wall/clear-bottom 1536-well plates using a Multidrop Combi (ThermoFisher Scientific, Waltham, MA) dispenser. After the assay plates were incubated at a 37C and 5% CO2 for 4 hr, 23 nL of compounds dissolved in DMSO, positive controls or DMSO only was transferred to the assay plate by a Pintool station (Kalypsys, San Diego, CA), followed by addition of 1 uL of agonist (R1881) in culture medium using a Bioraptr Flying Reagent Dispenser (FRD) workstation (Beckman Coulter, Indianapolis, IN, USA). The plates were incubated at a 37C and 5% CO2 for 16 h. After 1 uL of LiveBLAzerTM B/G FRET substrate was added using a Bioraptr FRD, the plates were incubated at room temperature for 2 h and fluorescence intensity was measured by an Envision plate reader (PerkinElmer, Shelton, CT).
With `CCCCCCCCCCCCCCCCCCNC(=O)OC1CCN(C(=O)OC[C@H](COC(=O)N(Cc2cccc[n+]2CC)C(=O)c2ccccc2OC)OC)CC1` the Potency was 10.7 µM (active). With `CCOC(=O)[C@H](CCc1ccccc1)N[C@@H](C)C(=O)N1[C@H](C(=O)O)C[C@H]2CCCC[C@@H]21` the Potency was “inactive”. With `C[C@@H]1O[C@@H](OC[C@H]2O[C@@H](Oc3c(-c4ccc(OCCO)c(OCCO)c4)oc4cc(OCCO)cc(O)c4c3=O)[C@H](O)[C@@H](O)[C@@H]2O)[C@H](O)[C@H](O)[C@H]1O` the Potency was “inactive”. With `CCOc1cc(CC(=O)N[C@@H](CC(C)C)c2ccccc2N2CCCCC2)ccc1C(=O)O` the Potency was “inactive”. For `c1ccc2c(c1)OCC(CN1CCCCC1)O2` (stereo not given), the Potency was “inactive”. With `O=C1C2CC3CC1CC(O)(C3)C2` the Potency was “inactive”. `CC12CCC(C1)C(C)(C)C2=O` (stereo not given) was tested, and the Potency was “inactive”. In the case of `O=C(O)C[C@H](O)C[C@H](O)/C=C/c1c(C2CC2)nc2ccccc2c1-c1ccc(F)cc1`, the Potency is reported as 1.69 µM (active). In the case of `NC(N)=NCC1COC2(CCCCC2)O1` (stereo not given), the Potency is reported as “inactive”. In the case of `O=C(O)/C=C/C(O)c1ccc(Cl)cc1` (stereo not given), the Potency is reported as “inactive”. For `C=CC1=C(C(=O)O)N2C(=O)[C@@H](NC(=O)/C(=N\O)c3csc(N)n3)[C@H]2SC1` (stereo in doubt), the Potency was “inactive”. With `O=C1c2ccccc2C(=O)C1c1ccc(F)cc1` the Potency was “inactive”. `CC(=O)OCC1=C(C(=O)O)N2C(=O)[C@@H](NC(=O)Cc3ccccc3)[C@H]2SC1` was tested, and the Potency was “inactive”. For `C/C=C/C1=C(C(=O)O)N2C(=O)[C@@H](NC(=O)[C@H](N)c3ccc(O)cc3)[C@H]2SC1`, the Potency was “inactive”. For `Cc1cc(C(=O)NCCc2ccc(S(=O)(=O)NC(=O)NN3CCCCCC3)cc2)no1`, the Potency was “inactive”. `CC1=C(/C=C/C(C)=C/C=C/C(C)=C/C=C/C=C(C)/C=C/C=C(C)/C=C/C2=C(C)CCCC2(C)C)C(C)(C)CCC1` was tested, and the Potency was “inactive”. In the case of `NC(=O)c1cc[n+](CC2=C(C(=O)O)N3C(=O)[C@@H](NC(=O)C(c4ccccc4)S(=O)(=O)[O-])[C@H]3SC2)cc1` (stereo not given in full), the Potency is reported as “inactive”. `CN[C@H]1CC[C@@H](c2ccc(Cl)c(Cl)c2)c2ccc(S(N)(=O)=O)cc21` was tested, and the Potency was 43.6 µM (active). With `CO/N=C(\C(=O)N[C@@H]1C(=O)N2C(C(=O)O)=C(C[N+]3(C)CCCC3)CS[C@H]12)c1csc(N)n1` the Potency was “inactive”. For `CCC[C@@H]1C[C@@H](C(=O)N[C@@H]([C@H]2O[C@H](SC)[C@H](OP(=O)(O)O)[C@@H](O)[C@H]2O)[C@H](C)Cl)N(C)C1`, the Potency was “inactive”. With `N[C@@H](Cc1cnc[nH]1)C(=O)O` the Potency was “inactive”. `CC(C)NCC1CCc2cc(CO)c([N+](=O)[O-])cc2N1` (stereo not given) was tested, and the Potency was “inactive”. In the case of `C[N+]1(CCCCC[N+]2(C)CCCC2)CCCC1`, the Potency is reported as “inactive”. In the case of `CC[C@H](C)C(=O)O[C@H]1CCC=C2C=C[C@H](C)[C@H](CC[C@@H]3C[C@@H](O)CC(=O)O3)[C@H]21`, the Potency is reported as 15.1 µM (active). In the case of `NCCCC[C@H](NC(=O)[C@@H]1CCCN1C(=O)[C@@H]1CSSC[C@H](N)C(=O)N[C@@H](Cc2ccc(O)cc2)C(=O)N[C@@H](Cc2ccccc2)C(=O)N[C@@H](CCC(N)=O)C(=O)N[C@@H](CC(N)=O)C(=O)N1)C(=O)NCC(N)=O`, the Potency is reported as “inactive”. With `CC1(C)C[C@@H]1C(=O)N/C(=C\CCCCSC[C@H](N)C(=O)O)C(=O)O` the Potency was “inactive”. `CCN(CC)CCn1c(=O)c(Cc2ccc(OC)cc2)nc2ccccc21` was tested, and the Potency was “inactive”. For `O=C(O)[C@@H]1C[C@H](CP(=O)(O)O)CCN1`, the Potency was “inactive”. In the case of `CC[C@@H](C(=O)[C@@H](C)[C@@H](O)[C@H](C)CCc1ccc(C)c(O)c1C(=O)O)[C@H]1O[C@](CC)([C@H]2CC[C@](O)(CC)[C@H](C)O2)C[C@@H]1C`, the Potency is reported as 15.1 µM (active). With `Cc1cc(F)ccc1-c1cc(N2CC[C@@H](O)[C@H]2CO)ncc1N(C)C(=O)C(C)(C)c1cc(C(F)(F)F)cc(C(F)(F)F)c1` the Potency was 15.3 µM (active). In the case of `CC[C@H]1OC(=O)C[C@@H](O)[C@H](C)[C@@H](O[C@@H]2O[C@H](C)[C@@H](O)[C@H](N(C)C)[C@H]2O)[C@@H](CCN2C[C@H](C)C[C@H](C)C2)C[C@@H](C)C(=O)/C=C/C(C)=C/[C@@H]1CO[C@@H]1O[C@H](C)[C@@H](O)[C@@H](OC)[C@H]1OC`, the Potency is reported as “inactive”. With `NC[C@@H]1CC[C@@H](N)[C@@H](O[C@H]2[C@H](O)[C@@H](O[C@H]3O[C@H](CO)[C@@H](O)[C@H](N)[C@H]3O)[C@H](N)C[C@@H]2N)O1` the Potency was “inactive”. For `O=P(O)(O)OP(=O)(O)OP(=O)(O)O`, the Potency was “inactive”. In the case of `O=C(O)Cc1nn(Cc2ccc(Br)cc2F)c(=O)c2ccccc12`, the Potency is reported as “inactive”. With `O=S(=O)(O)CC(S)CS` (stereo not given) the Potency was “inactive”. For `O=P(O)(O)CP(=O)(O)O`, the Potency was “inactive”. `CO[C@H]1C[C@@H]2CC[C@@H](C)[C@@](O)(O2)C(=O)C(=O)N2CCCC[C@H]2C(=O)O[C@H]([C@H](C)C[C@@H]2CC[C@@H](O)[C@H](OC)C2)CC(=O)[C@H](C)C=C(C)[C@@H](O)[C@@H](OC)C(=O)[C@H](C)C[C@H](C)/C=C/C=CC=C1C` was tested, and the Potency was 10.7 µM (active) and 26.8 µM (active). For `CN(C)CCc1c[nH]c2ccc(Cn3cncn3)cc12`, the Potency was “inactive”. With `O=C(O)COc1ccc(C(=O)c2cccs2)c(Cl)c1Cl` the Potency was “inactive”. For `O=C(O)COc1ccccc1/C=N/NC(=O)c1ccncc1`, the Potency was “inactive”.
